Hits are enriched below; roughly 12% of the tested compounds scored in any of these assays.
G9a inh: G9a (human) methyltransferase inhibition; Q96KQ7; G9a H3K9 monomethylation, AlphaScreen, 2 h; Potency, µM (series often up to 102 µM), without a hit: top-dose activity, negative = inhibition, usual class: inhibitors; AID 504332; 8.8% of 350,000 active; further: potency means the concentration at half of the fitted maximal effect; on the % scale 0 is the no-effect control and ±100 the full control effect; nearly all actives have a fitted effect of over 75% in size
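Methyltransferase reactions run at room temperature for 2 h (20 nM enzyme, 500 nM biotin-H3K9 peptide, 20 uM SAM) after a 15 min compound preincubation; product detected by AlphaScreen beads and anti-H3K9me1 antibody.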
HP1b binding inh: inhibitors of HP1-beta chromodomain binding to methylated histone tails | P83916 | AlphaScreen HP1-beta / biotin-H3K9me3 peptide binding | Potency, µM (top dose mostly 114 µM), inactives show at the highest dose activity change, negative = inhibition, most hits filed as inhibitors | 0.56% of 390,000 active; further: potency means the concentration at half of the fitted maximal effect; nearly all actives have a fitted effect of over 70% in size
Target sequence (P83916 whole entry, looked up): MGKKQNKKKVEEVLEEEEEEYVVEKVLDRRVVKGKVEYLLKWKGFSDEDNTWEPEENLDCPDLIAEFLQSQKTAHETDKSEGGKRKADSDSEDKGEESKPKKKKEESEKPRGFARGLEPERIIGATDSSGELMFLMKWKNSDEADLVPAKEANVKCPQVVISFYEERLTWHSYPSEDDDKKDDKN
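AlphaScreen: HP1-beta (50 nM) preformed 30 min with biotin-H3(1-18)K9me3 peptide (50 nM) in PBS pH 7.4, 0.01% Tween-20. Compound added for 30 min at RT, then streptavidin donor/nickel chelate acceptor beads (10 ug/mL) for 30 min.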
PLK1 PBD block: PLK1 (human) polo-box domain binding inhibition; P53350; Plk1 PBD binding of FITC phosphopeptide, fluorescence polarization; Potency, µM, without a hit: max response, negative = inhibition, usual class: inhibitors; 2.8% of 360,000 active; further: potency means the concentration at half of the fitted maximal effect; series mostly up to about 57 µM; on the % scale 0 is the no-effect control and ±100 the full control effect; nearly all actives have a fitted effect of over 65% in size
PI5P4K alpha inh: blocks human PI5P4K alpha kinase activity. P48426. PI5P4Kalpha enzyme, ADP-Glo luminescence, 60 min; active compounds read low. max response, %. 1.2% of 330,000 active; active means max response of -50% or lower; inconclusive means between -30% and -50%; inactive means -30% or higher; further: value at the top dose of about 77 µM; on the % scale 0 is the no-effect control and ±100 the full control effect
Target sequence (P48426 whole entry, looked up): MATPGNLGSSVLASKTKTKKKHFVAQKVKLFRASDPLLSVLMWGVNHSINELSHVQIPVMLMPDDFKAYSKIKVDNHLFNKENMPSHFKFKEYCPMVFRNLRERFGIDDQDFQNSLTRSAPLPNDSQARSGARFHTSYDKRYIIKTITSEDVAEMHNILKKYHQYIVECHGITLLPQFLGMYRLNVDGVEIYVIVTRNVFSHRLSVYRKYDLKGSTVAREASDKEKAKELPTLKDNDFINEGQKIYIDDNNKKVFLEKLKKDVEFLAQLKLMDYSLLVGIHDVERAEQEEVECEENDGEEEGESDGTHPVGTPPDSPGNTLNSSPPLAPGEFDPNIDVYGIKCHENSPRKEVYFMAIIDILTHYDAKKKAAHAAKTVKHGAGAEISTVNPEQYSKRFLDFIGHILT
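Luminescence from ADP-Glo served as readout of PI5P4Kalpha activity in a qHTS format. Reaction: enzyme, substrate, compound, ATP at 5 microM final, 60 min at RT.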
JMJD2A Tudor inh: inhibitors of human JMJD2A Tudor domain; AlphaScreen JMJD2A-Tudor / H3K4me3 peptide binding; AID 504339; Potency, µM (titrated, usually from 114 µM), for inactives: top-dose activity change, negative = inhibition, most hits filed as inhibitors; 4.4% of 390,000 active; O75164; further: potency means the concentration at half of the fitted maximal effect; on the % scale 0 is the no-effect control and ±100 the full control effect; nearly all actives have a fitted effect of over 50% in size
BAZ2B inh: inhibitors of human BAZ2B bromodomain. AlphaScreen BAZ2B-H3K14Ac peptide displacement. Potency, µM (titrated, usually from 114 µM), for the others: top-dose activity change, negative = inhibition, hits mostly inhibitors. 4.4% of 360,000 active. AID 504333; further: potency means the concentration at half of the fitted maximal effect; on the % scale 0 is the no-effect control and ±100 the full control effect; nearly all actives have a fitted effect of over 60% in size
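AlphaScreen luminescence quantifies BAZ2B engagement of H3K14Ac peptide; the protein and biotinylated peptide are both at 50 nM final, buffer PBS pH 7.4 with 0.01% Tween-20, all steps at room temperature.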
12-hLO cuvette: 12-hLO (human) inhibition, 8HQ series round 1. shares compounds with BAZ2B inh. 60% of 35 active. AID 2163. Potency, µM, actives largely listed as inhibitors. purified 12-hLO, cuvette UV 234 nm product formation;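 active means compounds that slowed 12-hLO product formation enough to yield a measured IC50 potency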
KDM4E inh: inhibitors of human JMJD2E demethylase, 8HQ series round 1; shares compounds with BAZ2B inh; JMJD2E demethylase, FDH-coupled NADH fluorescence (FDH is formaldehyde dehydrogenase); Potency, µM (doses to about 57 µM), for inactives: top-dose activity, negative = inhibition, actives largely listed as inhibitors; 89% of 130 active; AID 493212
ME-1 prolif: inhibitors of ME-1 leukemia cell proliferation, CBFb-RUNX1 project; shares compounds with BAZ2B inh; ME-1 cell proliferation, ATP luminescence, 48 h; Potency, µM (top dose mostly 56.1 µM), for the others: at the highest dose activity change, negative = inhibition, hits mostly inhibitors; 20% of 140 active; AID 504370
Numbers without * were called inactive; i = inactive; ? = inconclusive; . = no result shown; [ ] = remark or other dose. Unless noted, the call rests on the fitted dose curve; in most records, active means well fitted curve in the direction sought with a large enough effect; inconclusive means small, poorly fitted or top-dose-only effect, or another doubt; inactive means no such curve, though single readings can be large; an effect the other way counts as inactive or inconclusive.

SMILES	G9a inh	HP1b binding inh	PLK1 PBD block	PI5P4K alpha inh	JMJD2A Tudor inh	BAZ2B inh	ME-1 prolif	others
CN(C)c1ncc2nc(CCc3ccccc3)c(=O)n(-c3ccccc3)c2n1	-1.8%[12.7 µM]	.	.	.	.	.	.
CCCNC(=O)c1ccc(Cn2c(=S)[nH]c3c([nH]c4ccc(OC)cc43)c2=O)cc1	-43.2%	23.9%	-6.0%	-12.6	?	-18.5%	.
CCc1ccc(/C=C(/C#N)C(N)=S)s1	?	17.6%	-17.8%	-1.4	-16.8%	?	.
Cc1ccc2c(c1)c1c3n2CC(=C2C(=O)OC(C)(C)OC2=O)NC3CCC1 (stereo not drawn)	?	-16.6%	?	.	?	?	.
COc1ccc2nc(SCC(=O)NCc3ccccc3)[nH]c2c1	-6.6%	21.5%	-0.5%	-3.2	-15.9%	-21.8%	.
COc1ccc(S(=O)(=O)N(C)C[C@H]2Oc3c(NC(=O)C4CCCCC4)cccc3C(=O)N([C@H](C)CO)C[C@@H]2C)cc1	.	38.1%	-12.4%	-3.1	-14.3%	.	.
CCNc1nc(NCC)nc(N/N=C/c2ccccc2)n1	-15.3%	31.9%	3.8%	-1.5	-22.7%	?	.
Cc1c(Cl)cccc1NC(=S)N(CCN(C)C)C(C)c1ccccn1 (stereo not drawn)	-0.6%	27.7%	-0.6%	-1.5	-8.8%	50.1µM*	-3.4%[25.6 µM]
Oc1ccc(/C=N/NC(=S)Nc2cccnc2)c(O)c1O	-173.7%[59 µM]	5.01µM*	6.7µM*	-96.4*	3.55µM*	2.24µM*	?
CC(=O)NC(c1cc(F)c2cccnc2c1O)C1CC1 (stereo not drawn)	?	33.2%	.	.	79.4µM*	50.1µM*	.	12-hLO cuvette=i;KDM4E inh=28.9µM*
CCC(=O)NC(c1cc(Cl)c2cccnc2c1O)C1CC1 (stereo not drawn)	19.2%[12.7 µM]	51.6%	.	.	79.4µM*	31.6µM*	.	12-hLO cuvette=1.6µM*;KDM4E inh=32.4µM*
CCC(=O)NC(c1ccco1)c1cc(Br)c2cccnc2c1O (stereo not drawn)	4.5%[12.7 µM]	.	.	.	.	28.2µM*	.	12-hLO cuvette=2µM*;KDM4E inh=32.4µM*
Clc1ccc(Cl)c(-c2nn3c(Cn4cnc5ccccc54)nnc3s2)c1	.	36.1%	-10.7%	.	-6.0%	.	.
CCOC(=O)c1c(C)[n+]([O-])c2ccc3c(non3O)c12	?	36.4%	3.7%	-0.3	-33.9%	?	.
O=C(NN1C(=O)CSC1=S)C(=O)NN1C(=O)CSC1=S	?	-28.0%	-27.2%	-67.5*	31.6µM*	?	-10.4%
Oc1ccc(/C=N/NC(=S)Nc2cccnc2)c(O)c1	25.1µM*	-13.4%	?	-75.1*	39.8µM*	2.82µM*	14.1µM*
Fc1ccc([C@H]2CCNCC2COc2ccc3c(c2)OCO3)cc1 (stereo partly drawn)	-21.3%[2.33 µM]	.	.	.	.	.	-29.8%
Cc1ccccc1NC(=S)N(CCN(C)C)C(C)c1ccccn1 (stereo not drawn)	7.8%	38.1%	-9.4%	-1.6	-11.8%	?	-8.8%[25.6 µM]
CCC(=O)NC(c1cc(Cl)c2cccnc2c1O)C(C)C (stereo not drawn)	26.1%[12.7 µM]	9.1%	.	.	?	79.4µM*	.	12-hLO cuvette=1.2µM*;KDM4E inh=20.4µM*
CCN(C(=O)c1cccc(S(=O)(=O)N(C)C)c1)C12CC3CC(CC(C3)C1)C2	-1.1%	44.1%	-5.5%	5.2	-7.0%	-1.7%	.
COc1cccc(N2CCN(C(=O)c3cccc(NC(=O)c4nsc5ccccc45)c3)CC2)c1	-32.1%[59 µM]	-2.7%[57 µM]	.	.	-35.1%	-12.2%	.

High-throughput results (PubChem BioAssay)
